Data published in the supplement of paper PMC10515830.
Counter-ions that a name gives are not always drawn.

Key:
Conditions in all cases: 10 µM; exposure time 6 h
[1] = tested on: Danio rerio larvae (5 dpf); assay: difference in excitability vs DMSO (percentage points); higher = more excitable than DMSO
Procedure, shortened: (§1)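 In 96-well plates, 48 wild-type zebrafish larvae aged 5 dpf per compound received 100 µL egg water with library compound at 10 µM final for 6 h. Three hours into this, a 3-h programme of moving lines and 100 ms, 400Hz tones ran at 28.5 ℃ while plates were photographed every 6 s. Z-LaP Tracker scored the behaviours, and each is given as the compound mean minus the vehicle control mean in percentage points.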

[2] = tested on: Danio rerio larvae (5 dpf); assay: difference in startle response vs DMSO (percentage points); higher = stronger startle than DMSO
Procedure, shortened: as §1

[3] = tested on: Danio rerio larvae (5 dpf); assay: difference in activity during first hour vs DMSO (percentage points); higher = more activity than DMSO
Procedure, shortened: as §1

[4] = tested on: Danio rerio larvae (5 dpf); assay: difference in habituation to acoustic stimuli vs DMSO (percentage points); higher = more habituation than DMSO
Procedure, shortened: as §1

[5] = tested on: Danio rerio larvae (5 dpf); assay: difference in combined optomotor response to red, green and blue moving lines vs DMSO (percentage points); higher = stronger optomotor response than DMSO
Procedure, shortened: as §1

Compound	difference in excitability [1]	difference in startle response [2]	difference in activity during first hour [3]	difference in habituation to acoustic stimuli [4]	difference [5]
Cc1c(C(=O)Nc2ccc(N3C[C@@H](C)O[C@@H](C)C3)nc2)cccc1-c1ccc(OC(F)(F)F)cc1 [LDE225 (phosphate)]	13	-4.4	-2.84	-4.9	3.16
CC(=O)O[C@@]12CO[C@@H]1C[C@H](O)[C@@]1(C)C(=O)[C@H](O)C3=C(C)[C@@H](OC(=O)[C@H](O)[C@@H](NC(=O)OC(C)(C)C)c4ccccc4)C[C@@](O)([C@@H](OC(=O)c4ccccc4)[C@H]21)C3(C)C [Docetaxel (hydrate)]	4.98	-2.23	-2.75	-0.117	-1.11
CCOC(=O)[C@H](CCc1ccccc1)N[C@H]1CCc2ccccc2N(CC(=O)O)C1=O [Benazepril (hydrochloride)]	7.01	3.34	-2.03	-3.43	-7.74
CC(CN(C)C)CN1c2ccccc2CCc2ccccc21 (stereo not given) [Trimipramine (maleate)]	12.5	-3.72	-0.632	-5.79	0.935
O=C1CC2(CCCC2)CC(=O)N1CCCCN1CCN(c2ncccn2)CC1 [Buspirone (hydrochloride)]	24.5	1.48	-8.4	4.59	0.171
Cn1c(=O)c2[nH]cnc2n(C)c1=O [Oxtriphylline]	-4.32	6.97	-0.101	1.02	-3.12
CCC(=O)OCC(=O)[C@@]1(OC(=O)CC)[C@H](C)C[C@H]2[C@H]3[C@H]([C@@H](O)C[C@@]21C)[C@@]1(C)C=CC(=O)C=C1C[C@H]3Cl [Alclometasone Dipropionate]	3.59	5.9	-1.03	-0.676	5.42
O=c1[nH]c(=O)n([C@H]2C[C@H](O)[C@@H](CO)O2)cc1I [Idoxuridine]	6.91	0.604	-3.04	5.55	2.86
C[C@@H](O)[C@H]1C(=O)N2C(C(=O)O)=C(S[C@@H]3CN[C@H](C(=O)Nc4cccc(C(=O)O)c4)C3)[C@H](C)[C@H]12 [Ertapenem (sodium salt)]	3.87	3.36	14.7	7.59	3.82
CCN(CC)C(=O)[C@@]1(c2ccccc2)C[C@H]1CN [Levomilnacipran (hydrochloride)]	9.82	0.949	-23	-1.84	-14.2
CC1(C)S[C@@H]2[C@H](NC(=O)[C@H](N)c3ccc(O)cc3)C(=O)N2[C@H]1C(=O)O [Amoxicillin (hydrate)]	2.37	8.42	13.1	5.1	8.79
CC(C)[C@H](N)C(=O)OCC(CO)OCn1cnc2c(=O)nc(N)[nH]c21 (stereo not given in full) [Valganciclovir (hydrochloride)]	-0.104	2.52	-5.18	1.35	3.33
CCOc1ccc2ccccc2c1C(=O)N[C@@H]1C(=O)N2[C@@H]1SC(C)(C)[C@@H]2C(=O)O [Nafcillin (sodium salt hydrate)]	3.99	-0.0381	19.4	-2.07	5.58
NCC(=O)CCC(=O)O [5-Aminolevulinic Acid (hydrochloride)]	11.2	1.8	1.6	-2.9	2.93
Cc1nc(-c2ccc(OCC(C)C)c(C#N)c2)sc1C(=O)O [Febuxostat]	-0.635	0.974	-3.02	3.9	5.26
CN(C)C(=N)NC(=N)N [Metformin (hydrochloride)]	-3.21	1.77	-3.05	-5.21	-1.97
N#Cc1ccc2[nH]cc(CCCCN3CCN(c4ccc5oc(C(N)=O)cc5c4)CC3)c2c1 [Vilazodone (hydrochloride)]	12.6	-3.13	-16.6	-3.2	-4.96
CCCNC(C)C(=O)Nc1c(C)csc1C(=O)OC (stereo not given) [Articaine (hydrochloride)]	2.22	-2.43	5.22	0.219	-0.0299
CCCCNc1ccc(C(=O)OCCOCCOCCOCCOCCOCCOCCOCCOCCOC)cc1 [Benzonatate]	6.12	1.4	-1.8	6.2	-0.0866
COc1cc2c(cc1OC)[C@@H](Cc1cc(OC)c(OC)c(OC)c1)[N+](C)(CCCOC(=O)CC/C=C/CCC(=O)OCCC[N+]1(C)CCc3cc(OC)c(OC)cc3[C@H]1Cc1cc(OC)c(OC)c(OC)c1)CC2 (stereo not given in full) [Mivacurium (chloride)]	19.5	-7.63	-16.7	4.16	5.12
NC(=O)c1ncn([C@@H]2O[C@H](CO)[C@@H](O)[C@H]2O)n1 [Ribavirin]	3.64	-0.473	21.8	-4.01	5.68
COc1ccc(C(=O)CC(=O)c2ccc(C(C)(C)C)cc2)cc1 [Avobenzone]	3.84	-2.54	-6.34	4.35	-2.39
CC(C)OC(=O)CCC/C=C\C[C@@H]1[C@@H](CC[C@@H](O)CCc2ccccc2)[C@H](O)C[C@@H]1O [Latanoprost]	1.84	-0.286	20.8	3.23	7.08
CC1CNc2c(cccc2S(=O)(=O)N[C@@H](CCCNC(=N)N)C(=O)N2CC[C@@H](C)C[C@@H]2C(=O)O)C1 (stereo not given in full) [Argatroban]	3.15	2.67	19.4	-4.15	3.46

Compound	difference in excitability [1]	difference in startle response [2]	difference in activity during first hour [3]	difference in habituation to acoustic stimuli [4]	difference [5]
CN1CC(=O)N2[C@H](c3ccc4c(c3)OCO4)c3[nH]c4ccccc4c3C[C@@H]2C1=O [Tadalafil]	3.64	1.33	0.0422	3.67	6.23
CCN1CC(CCN2CCOCC2)C(c2ccccc2)(c2ccccc2)C1=O (stereo not given) [Doxapram (hydrochloride hydrate)]	1.64	-4.79	16.8	-5.51	1.89
CCCNCC(O)COc1ccccc1C(=O)CCc1ccccc1 (stereo not given) [Propafenone (hydrochloride)]	14.4	-3.28	8.84	0.424	6.51
CCCCN1CCCCC1C(=O)Nc1c(C)cccc1C (stereo not given) [Bupivacaine]	0.996	-2.63	13.4	2.63	6.71
CC(=O)NCCCS(=O)(=O)O [Acamprosate (calcium salt)]	5.62	1.29	-8.55	7.23	4.69
CC[C@@H]1/C=C(\C)C[C@H](C)C[C@H](OC)[C@H]2O[C@@](O)(C(=O)C(=O)N3CCCC[C@H]3C(=O)O[C@H](/C(C)=C/[C@@H]3CC[C@H](Cl)[C@H](OC)C3)[C@H](C)[C@@H](O)CC1=O)[C@H](C)C[C@@H]2OC [Pimecrolimus]	12	-9.07	23	-1.18	-12.6
CC(C)NCC(O)COc1ccc(CCOCC2CC2)cc1 (stereo not given) [Betaxolol (hydrochloride)]	2.57	2.31	11.4	-2.52	6.22
CC(S)C(=O)NCC(=O)O (stereo not given) [Tiopronin]	1.71	-1.91	3.62	-3.05	3.9
CO[C@H]1/C=C/O[C@@]2(C)Oc3c(C)c(O)c4c(O)c(c(/C=N/N5CCN(C)CC5)c(O)c4c3C2=O)NC(=O)/C(C)=C\C=C\[C@H](C)[C@H](O)[C@@H](C)[C@@H](O)[C@@H](C)[C@H](OC(C)=O)[C@@H]1C [Rifampicin]	2.43	2.9	8.79	-1.68	-3.29
C=CC1=C(C(=O)O)N2C(=O)[C@@H](NC(=O)/C(=N\O)c3csc(N)n3)[C@H]2SC1 [Cefdinir]	6.83	5.77	6.72	-1.11	4.15
C[C@H](Cn1cnc2c(N)ncnc21)OCP(=O)(O)O [Tenofovir]	-6.21	0.269	0.971	-2.1	5.37
Cc1cccc(C)c1OCC(=O)N[C@@H](Cc1ccccc1)[C@@H](O)C[C@H](Cc1ccccc1)NC(=O)[C@H](C(C)C)N1CCCNC1=O [Lopinavir]	10.5	-2.95	-0.504	-4.82	-0.255
COc1ccc(CC2c3cc(OC)c(OC)cc3CC[N+]2(C)CCC(=O)OCCCCCOC(=O)CC[N+]2(C)CCc3cc(OC)c(OC)cc3C2Cc2ccc(OC)c(OC)c2)cc1OC (stereo not given) [Atracurium (besylate)]	5.62	-4.13	-9.46	-3.02	-3.83
CC(=O)c1ccc(S(=O)(=O)NC(=O)NC2CCCCC2)cc1 [Acetohexamide]	-0.755	2.86	-0.443	-3.12	2.21
Cc1cccc(Nc2ccccc2C(=O)O)c1C [Mefenamic Acid]	6.54	-1.5	-5.95	-12.8	-15.5
CCCC(=O)O[C@]1(C(=O)COC(C)=O)CC[C@H]2[C@@H]3C[C@H](F)C4=CC(=O)C=C[C@]4(C)[C@@]3(F)[C@@H](O)C[C@@]21C [Difluprednate]	3.2	2.35	6.57	4.62	-1.11
COc1ccc(-c2ccc3cc(C(=O)O)ccc3c2)cc1C12CC3CC(CC(C3)C1)C2 [Adapalene]	-8.45	3.9	-0.172	-5	3.86
OC[C@H]1O[C@@H](c2ccc(Cl)c(Cc3ccc(O[C@H]4CCOC4)cc3)c2)[C@H](O)[C@@H](O)[C@@H]1O [Empagliflozin]	2.31	-2.32	18.8	-5.57	4.06
CCN(CC)C(=O)C1(c2ccccc2)CC1CN (stereo not given) [Milnacipran (hydrochloride)]	16	-4.41	-15.2	1.78	-3.7
CC(C)(C)NC(=O)[C@@H]1CN(Cc2cccnc2)CCN1C[C@@H](O)C[C@@H](Cc1ccccc1)C(=O)N[C@H]1c2ccccc2C[C@H]1O [Indinavir (sulfate)]	-11.9	-2.27	1.38	11.2	-0.405
Cc1nnc(SCC2=C(C(=O)O)N3C(=O)[C@@H](NC(=O)Cn4cnnn4)[C@H]3SC2)s1 [Cefazolin (sodium salt)]	9.87	-2.79	7.43	-0.463	5.77
Cc1cccc(CN2CCN(C(c3ccccc3)c3ccc(Cl)cc3)CC2)c1 (stereo not given) [Meclizine (hydrochloride)]	6.31	-8.4	21.1	-9.92	-14.3
CN(C)CCCN1c2ccccc2CCc2ccc(Cl)cc21 [Clomipramine (hydrochloride)]	0.766	1.97	-14.9	-3.04	-3.76
